Screens (PubChem)
Lassa entry inh = qHTS for Inhibitors of binding or entry into cells for Lassa Virus; Lassa virus pseudotype entry inhibition, cell reporter; Potency, µM (highest dose often 37.9 µM), usual class: inhibitors; hit rate 1.2% among 300,000; AID 540256, 2011; calls by dose curve; tested in HEK293 cells; also: nearly all actives have a fitted effect of over 50% in size
VACV mCherry inh = qHTS for Stage-Specific Inhibitors of Vaccinia Orthopoxvirus: mCherry Reporter Primary qHTS | Vaccinia virus mCherry reporter infection, fluorescence | Potency, µM (doses to about 36.5 µM), usual class: inhibitors | hit rate 0.63% among 310,000; calls by dose curve; tested in A549 cells; also: nearly all actives have a fitted effect of over 35% in size
Marburg entry inh = qHTS for inhibitors of binding or entry into cells for Marburg Virus; Marburg virus pseudotyped entry inhibition, cell reporter; Potency, µM (top dose mostly 37.8 µM), usual class: inhibitors; hit rate 1.8% among 300,000; AID 540276, 2011; calls by dose curve; tested in HEK293 cells
VACV Venus inh = qHTS for Stage-Specific Inhibitors of Vaccinia Orthopoxvirus: Venus Reporter Primary qHTS; AID 720580, 2013; Potency, µM (top dose mostly 36.5 µM), actives largely listed as inhibitors; Vaccinia virus Venus reporter expression, fluorescence; hit rate 0.46% among 330,000; calls by dose curve; tested in A549 cells; also: nearly all actives have a fitted effect of over 30% in size
FMDV antiviral = High Throughput Screening for Foot and Mouth Disease Virus Antivirals | FMDV antiviral cell-based qHTS | hit rate 1.2% among 410,000 | Potency, µM (titrated, usually from 57.9 µM), most hits filed as inhibitors; calls by dose curve; tested in HEK293T cells; also: read-out not given here; nearly all actives have a fitted effect of over 45% in size
HCV inh = qHTS Assay for Inhibitors of Hepatitis C Virus (HCV); Huh7.5.1 HCVcc-Cre infection, luciferase reporter, 44 h; Potency, µM (top dose mostly 41.8 µM), usual class: inhibitors; hit rate 3.4% among 340,000; active = well fitted inhibition curve with a large enough effect; inconclusive = small, poorly fitted or top-dose-only effect, or another doubt; inactive = no such curve, though single readings can be large or run the other way
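After 44 h co-culture of compound, cells and HCVcc-Cre (~0.5 moi), substrate is added for 15 min at room temperature and luciferase measured over 15 sec. Cells were seeded at 1,000/well and pre-cultured 4 h.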
A number is an active result; . = inactive; ? = inconclusive; / = no result shown; [ ] = another dose, or the depositor's remark. Hits are enriched below; roughly 5.3% of the tested compounds scored in any of these assays.

SMILES | Lassa entry inh | VACV mCherry inh | Marburg entry inh | VACV Venus inh | FMDV antiviral | HCV inh
CC1(C)CC(N2CCCC2)=CC(=[N+]2CCCC2)C1 | ? | / | 2.06µM | / | ? | .
COc1cccc(-c2sc3ccc(OC)cc3c2C#CC2(O)CCCCC2)c1 | / | . | / | . | . | ?
CC(C)[C@H](N)C(=O)N1CCC(C(=O)N[C@@H](Cc2ccccc2)C(=O)NCc2ccc(F)cc2)CC1 | / | / | / | / | . | .
O=C(Nc1nccs1)c1ccc(S(=O)(=O)NCc2cccs2)cc1 | . | . | . | . | / | 10µM
Cc1ccc(N2C(=O)NC(=O)/C(=C\C=C\c3ccco3)C2=O)cc1C | ? | . | ? | . | ? | ?
C=C1C(=O)O[C@@H]2[C@H]1[C@@H](OC(=O)/C(C)=C/C)C/C(C)=C\C(=O)/C=C(\C)[C@@H]2O | / | ? | / | 11.2µM | 28.2µM | 11.2µM
COCC(=O)Nc1cc(C(=O)NCCc2ccccc2)ccc1Cl | 10µM | . | ? | . | . | .
Cc1ccc2cc(CN(CC3CCCO3)C(=S)NCc3ccco3)c(=O)[nH]c2c1C (stereo not given) | 5.8µM | . | 0.63µM | . | . | ?
C[C@H]1CNC(=O)c2c(C(=O)Nc3ccc(CNC(=O)OC(C)(C)C)cc3)ncn21 | / | ? | / | ? | 28.2µM | /
CCC(C)NCCOCCOc1ccc(Cl)c2ccccc12 (stereo not given) | ? | ? | ? | 28µM | . | ?
COc1ccccc1-c1ccnc(-n2ncc(C(=O)N(C)C(C)c3ccon3)c2C2CC2)n1 (stereo not given) | / | . | / | . | . | /
O=C(Nc1cc(-c2ccccc2)nn1C1CCCCC1)c1ccc(Cl)cc1 | / | . | / | . | ? | 2.5µM
COc1ccc(Cl)cc1NC(=O)CN(C)C(=O)c1cn2ccccc2n1 | / | / | / | / | . | ?
CSc1ccc(C(=O)C2CCCN(Cc3cccnc3)C2)cc1 (stereo not given) | . | . | . | . | ? | ?
Cc1cc(NC(=O)COC(=O)c2c(C)nn(-c3ccccc3)c2C)no1 | 18µM | / | ? | / | . | .
COc1ccc(-c2nnc(SCC(=O)c3ccc(NC(C)=O)cc3)o2)cc1OC | . | . | / | . | . | /
CC(C)(C)c1ccc(-c2cc(C(=O)NNC(=O)Nc3ccccc3)c3ccccc3n2)cc1 | 5.62µM | . | ? | ? | ? | ?
CCC(=O)NC(C)c1cc(Cl)c2cccnc2c1O (stereo not given) | / | / | / | / | . | /
CN(C)C(=O)[C@@H]1C[C@@H](Sc2nc3ccccc3[nH]2)CN1Cc1ccnc2ccccc12 | / | . | / | . | . | /
O=C(c1cc(COc2cccc(C(F)(F)F)c2)on1)N1CCC(Oc2cccnc2)CC1 | / | / | / | / | . | 11µM
CCc1ccccc1OCC(=O)Nc1cc(S(=O)(=O)N2CCOCC2)ccc1N1CCCCC1 | ? | ? | ? | . | . | 11.2µM
Cc1nn2c(NCc3ccccn3)cc(C(C)(C)C)nc2c1-c1ccccc1 | / | / | / | / | ? | 2.5µM
CCCc1nn(-c2cc(Cl)ccc2OC)c2c1C(=O)CC(C)(C)C2 | / | ? | / | . | ? | .
CCOC(=O)c1cnc(SCc2ccccc2)nc1N | . | . | ? | . | / | ?
COc1ccc(Cl)cc1-c1cc(C(=O)Nc2ccc(C)c(NS(C)(=O)=O)c2)[nH]n1 | / | . | / | . | 32µM | /
SMILES | Lassa entry inh | VACV mCherry inh | Marburg entry inh | VACV Venus inh | FMDV antiviral | HCV inh
CC(C)Oc1ccc(CNC(=O)CCCn2c(=O)c3cccn3c3ccccc32)cc1 | . | . | / | . | . | /
CCN1CCCC1CNC(=O)c1cnn(-c2nccc(-c3ccccc3OC)n2)c1-c1ccco1 (stereo not given) | / | . | / | . | . | /
COc1ccc(OC)c(-c2cc(Cl)c3c(c2)CC(CNC(=O)c2cnn4cccnc24)O3)c1 (stereo not given) | / | . | / | . | . | /
NC(=O)CC(NC(=O)Cc1ccc(Br)cc1)c1ccc(N2CCC(Br)CC2)c([N+](=O)[O-])c1 (stereo not given) | / | . | / | ? | . | .
O=C1O[C@@H](N2CCN(C/C=C\c3ccccc3)CC2)c2ccccc21 | / | / | . | / | / | /
Clc1ccc2ncc(-c3nnnn3-c3ccccc3)c(-c3ccccc3)c2c1 | ? | / | ? | / | . | 2.82µM
Cc1cccc(-c2noc(-c3cc(C(C)C)[nH]n3)n2)c1 | . | .[7.34 µM] | / | .[7.34 µM] | . | /
O=C(OCc1ccccc1)N1CCOCCOCCN(C(=O)OCc2ccccc2)CCOCCOCC1 | ? | . | ? | . | 22µM | .
O=C(Nc1cc2c(cc1C(=O)c1ccccc1Br)OCCO2)c1ccccc1 | . | . | / | . | . | /
Cc1ccc(CN2C(=O)CCC2(C)c2nnnn2Cc2ccccc2)cc1 (stereo not given) | / | . | / | . | . | /
CCC(C)NCCC(=O)Nc1ccc(Cl)c(S(=O)(=O)Nc2ccc(Cl)cc2)c1 (stereo not given) | . | . | 11µM | . | . | ?
Cc1nn(-c2ccccc2)c(N)c1Sc1ccccc1[N+](=O)[O-] | 6.3µM | . | ? | . | ? | ?
CC1CC(C)CN(C(=O)/C=C/c2ccc(S(=O)(=O)N3CCOCC3)cc2)C1 (stereo not given) | . | . | . | . | . | .
CCOC(=O)c1c(C)[nH]c(C(=O)N2CCN(c3ccc(OC)cc3)CC2)c1C | 7.9µM | ? | ? | . | . | .
CCn1cc(C(=O)NCc2ccc(C)cc2)c(=O)c2cc(S(=O)(=O)N3CCCCCC3)ccc21 | 6.3µM | ? | / | . | . | /
Cc1ccc(C(=O)N/N=C\c2ccc(-c3ccc(Cl)cc3)o2)cn1 | / | / | / | / | . | 11µM
COc1ccc(-c2cc3ccccc3nc2N)cc1OC | / | / | / | / | ? | 11µM
O=C(N/N=C/c1ccc[nH]1)c1ccccc1OCc1ccc(F)cc1 | . | . | . | . | . | .
O=C(O)c1ccc(-n2cccc2/C=N/NC(=O)c2cc3cc(Br)ccc3o2)cc1 | / | / | . | / | / | /
Cc1cc([N+](=O)[O-])ccc1NC(=O)CN1C2CCC1CC(NC(=O)NC13CC4CC(CC(C4)C1)C3)C2 (stereo not given) | . | . | ? | . | ? | 2.5µM
CN1CCN(C2CCN(c3ccc(Nc4nnc(Cl)c(Nc5ccccc5S(C)(=O)=O)n4)c(OC(CF)CF)c3)CC2)CC1 | / | ? | / | ? | . | 11.2µM
Cc1cc2nc3c(=O)[nH]c(=O)nc-3n(C)c2cc1C=O | / | / | / | / | 16µM | /
CN(C)c1ccc(C=O)cc1[N+](=O)[O-] | / | . | / | . | / | /
C=CCCN1C(=O)NC(c2ccccc2)C(C(=O)OC)=C1C (stereo not given) | / | / | . | / | / | /
O=C(c1ccc(S(=O)(=O)NCC2CCCO2)cc1)N1CCN(c2cccc(Cl)c2)CC1 (stereo not given) | / | / | / | / | ? | 11µM
CCOC(=O)c1c(-c2ccc(C)o2)csc1NC(=O)CSc1nnnn1-c1ccccc1 | . | . | ? | . | / | 1.8µM
C/C(=N\Nc1ncc(Cl)cc1Cl)c1ccc(C#N)cc1 | . | . | . | . | . | .
Cc1ccc(NC(=O)CSc2nc3c(oc4ccccc43)c(=O)n2Cc2ccco2)cc1 | / | . | . | . | . | /
Cc1ccoc1C(=O)Nc1ccc2ccccc2c1 | 10µM | . | ? | . | ? | ?
